# aSyn 5UTR act – Activators via SNCA 5'UTR binding, MLPCN | alpha-synuclein 5'UTR reporter, activators screen | activity score, % (tested at 7.5 µM), hits read low | 7.1% of 300,000 active | AID 1814, 2009; in the data active means activity score below about -60%
# An asterisk follows results filed as active. A selection follows.
SMILES,aSyn 5UTR act
O=C(c1ccccc1)[C@H]1[C@H](c2ccccc2)[C@@]2(N=C(c3ccccc3)OC2=O)C2c3ccccc3C=NN21 (stereo partly drawn),-110*
O=C(N=C1SCC(=O)N1c1ccccc1Cl)c1ccco1,-174*
CCOc1ccc(/C=N/Nc2ccccn2)cc1OC,-177*
Cc1cccc(-n2ncc3c(NCc4ccccc4)ncnc32)c1,-140*
Nc1nc(CSc2ncn(-c3ccccc3)n2)cs1,-154*
Brc1ccc2nc(CSc3ncn[nH]3)cn2c1,-68*
CC(C)(O)C#Cc1ccc(C(=O)NC2CCCCC2)s1,-98*
O=C1c2cccc3cc([N+](=O)[O-])cc(c23)C(=O)N1CCN1CCCC1,98
O=C(Nc1ccccc1OC(F)F)c1cc2c(s1)CCC2,-161*
Cc1ccc2[nH]c(=O)c(-c3nc4ccccn4c3NCc3ccco3)cc2c1,-100*
CCCOc1ncnc2c1[nH]c1ccccc12,-142*
Nc1cc(Cl)nc(N/N=C/c2ccccc2[N+](=O)[O-])n1,-188*
Cc1ccc2cc(C#N)c(SCC(=O)N3CCCC3)nc2c1,-81*
CSc1ccc(/C=N/Nc2ccc(Cl)c(C(=O)O)c2)cc1,-134*
Clc1ccccc1N/N=C/c1ccc2c(c1)OCO2,-176*
COc1ccc(CC(=O)N(C)Cc2ccc(Cl)cc2)cc1S(=O)(=O)N1CCOCC1,-115*
Cc1nccc(-c2ccc(-n3cnc4ccccc43)cc2)n1,-96*
CCn1ccc(C(=O)Nc2cccc(Cl)c2)n1,-159*
CCCOC(=O)/C(=C\C=C\c1ccco1)NC(=O)c1ccccc1,-86*
C/C(=N\NC(=O)c1c(Cl)cnn1C)c1ccc(NC(=O)c2ccc(Br)o2)cc1,-116*
CCN1CCN(c2cc(C)c3cc(NC(=O)c4cccs4)ccc3n2)CC1,-109*
Cc1ccccc1NC(=O)N1CCc2ccccc2C1,-80*
Cc1cccc(NC(=O)c2c(O)c3ccccc3n(C)c2=O)c1,-141*
CCN1CCc2c(sc(NC(=O)c3ccc(S(=O)(=O)N4CCOCC4)cc3)c2C(=O)OC)C1,-71*
Cc1ccc(CN2C3CCCC2CC(NC(=O)c2ccc(C)cc2)C3)cc1 (stereo not drawn),-163*
SMILES,aSyn 5UTR act
Cc1ccc(-c2csc(N=C(N)N)n2)cc1,-116*
CCOCC(=O)Nc1ccc2c(c1)OCCO2,-66*
COc1ccccc1OCCCC(=O)Nc1nccs1,-97*
CCOC(=O)C(CC(=O)c1ccccc1)CC(=O)c1ccccc1,-105*
N#Cc1ccccc1CSc1ccc(-c2nc3ccccc3[nH]2)cn1,-120*
O=C(CCc1ccccc1)Nc1cc2c(cc1Cl)OCCO2,-135*
COc1ccc(-c2oc3ccc(N4CCOCC4)cc3c2C#CC2(O)CCCCC2)cc1,-118*
S=c1nc(COc2ccccc2)[nH]c2ccccc12,-112*
Cc1cc(/C=C2\SC(=S)N(C)C2=O)c(C)n1-c1cccc(O)c1,-71*
COc1ccc(Nc2oc(-c3ccc(Cl)cc3)nc2C#N)cc1,-77*
Cc1ccc(/C=N/NC(=O)c2c(C)nc3ccc(Br)cn23)cc1,80
Cc1cc(C2=NNC(=Nc3ccccc3)SC2)c(C)n1C,-80*
O=[N+]([O-])c1cc(-c2nnc(-c3ccccc3)o2)ccc1Oc1ccc(Cl)cc1,-95*
CC(=O)c1cccc(NC(=O)CN2C=NS(=O)(=O)c3ccc(C)cc32)c1,-124*
O=C(NCCC1=CCCCC1)c1ccc(Br)o1,-83*
CN(C)c1cccc(C(=O)Nc2ccc3nc4n(c(=O)c3c2)CCCCC4)c1,-81*
Cc1cc(N/N=C/c2ccncc2)nc2ccccc12,-137*
Cc1ccc(OCCOc2ccc(Cl)cc2Cl)c([N+](=O)[O-])n1,-88*
Oc1ccc(/C=C/c2ccc3ccccc3n2)cc1,90
COc1ccc(Nc2ccc3c(c2)=NC2(CCCCC2)[N+]=3[O-])cc1,-87*
CO/N=C/CC(=O)c1cnc(-c2ccc(Cl)cc2)s1,-79*
CN(C)c1ccc(/C=C/c2nc3ccccc3c(=O)[nH]2)cc1,87
O=S(=O)(c1ccc2c(c1)C(=NO)c1cc(S(=O)(=O)N3CCCCC3)ccc1-2)N1CCCCC1,96
CSc1ncccc1C(=O)OCc1ccccc1F,-62*
CCN1C(=O)c2cccc3c(NC(=O)c4ccc5c(c4)OCCO5)ccc1c23,-79*
SMILES,aSyn 5UTR act
Nc1ccc(C(=O)Nc2cccc(N)c2)cc1,-67*
COc1ccc(OC)c2nc(-c3ccc4c(c3)OCO4)ccc12,-90*
CCn1ncc(/C=N\NC(=O)c2csc3ccccc23)c1C,-66*
COc1ccc(CCNC(=O)c2nonc2N)cc1,-85*
CN(CC(=O)Nc1ccccc1Cl)C(=O)COC(=O)c1nc(Cl)c(Cl)c(Cl)c1Cl,-129*
Cc1c(-c2nc(-c3cccnc3)no2)cccc1[N+](=O)[O-],-81*
Cc1ccc(N=Nc2ccc(O)c3ncccc23)cc1C,74
CC(C)(C)c1ccc(OCCn2ccccc2=O)cc1,-154*
Clc1ccccc1Cn1nnc2c(N3CCOCC3)nc(C3CC3)nc21,55
COc1ccc2c(c1)C1=NN(/C(C)=C\C(C)=O)C(c3ccccc3)C1CC2 (stereo not drawn),-141*
CC(C)CN1CCC(=O)N(CCSc2ccccc2)CC1,-107*
O=C(/C=C1\NC2(CCCC2)Cc2ccccc21)C(=O)N/N=C/c1ccccc1O,74
CC(=O)c1ccc(Nc2nc(=O)c3cccnc3s2)cc1,-124*
Cc1ccc(-n2nc3c(N4CCC(C(=O)NCCc5cccs5)CC4)nnc(C)c3c2C)cc1,90
O=C(Nc1ccc(Oc2c(F)c(F)c(F)c(F)c2F)cc1)OC1CCN2Cc3ccccc3N=C12 (stereo not drawn),104
COc1ccc(C2CC(c3ccccc3)=NN2C(=O)COC(=O)c2cccnc2)cc1 (stereo not drawn),-62*
O=C1C(=O)c2c(C(=O)c3ccccc3)coc2-c2ccccc21,-105*
CCOc1ccc2nc(NS(=O)(=O)Cc3ccccc3)sc2c1,-66*
CCCCC(=O)NC(c1ccccc1Cl)c1ccc2cccnc2c1O (stereo not drawn),83
Cc1nc(N2CCN(C(=O)c3ccco3)CC2)c2oc3ccccc3c2n1,-89*
O=C(Nc1ccc(Br)cc1F)c1ccc2nsnc2c1,-106*
CCC1CCc2sc(C(=O)NCc3ccccn3)cc2C1 (stereo not drawn),-92*
N#C/C(=C\c1ccc(N2CCCC2)c([N+](=O)[O-])c1)c1nc2ccccc2[nH]1,-80*
O=C(Nc1nc2ccc([N+](=O)[O-])cc2s1)c1ccco1,-74*
Cc1cc2oc(C(=O)Nc3c(C)n(C)n(-c4ccccc4)c3=O)c(C)c2cc1C,-63*
SMILES,aSyn 5UTR act
CCC(=O)Nc1nc2ccccc2n1Cc1ccc(C)cc1,77
CO/N=C/C(C#N)=C/c1ccc(OC)cc1,-81*
Cc1cc2ccccn2c1C(=O)Nc1ccc(Cl)cc1,-117*
O=C(Nc1cccc([N+](=O)[O-])c1)c1ccc2ccccc2c1O,-128*
O=C(NC(=S)Nc1ccc(N2CCCCC2)cc1)c1ccco1,-182*
Cc1ccc(NCCC(=O)c2ccc(Cl)cc2)cc1,-119*
O=C(CC(=O)Nc1ccccc1)Nc1ccccc1,-69*
CCOc1cc(CNc2ccc3c(c2)OCCO3)cc(Br)c1OC,95
O=C(Nc1nnc(C(F)(F)F)s1)c1ccc(Br)s1,-75*
CCOC(=O)CNc1c(-c2ccc(OC)cc2)nc2ccc(Cl)cn12,-127*
CCOc1cc(/C=C2\CN(C)C/C(=C\c3ccc(O)c(OCC)c3)C2=O)ccc1O,96
O=[N+]([O-])c1[nH]cnc1/C=C/c1ccccc1,-65*
Cc1ccc(O)c(NC(=O)CSc2ccc(Cl)cc2)c1,-177*
Brc1ccc2oc(-c3ccn[nH]3)cc2c1,-175*
Cc1ccc2nc(-c3ccc(NC(=O)CCS(=O)(=O)c4ccccc4)cc3)sc2c1,62

# Compound activity deposited in PubChem by Broad Institute.
